These results are taken from the supplement of paper PMC6522484.

The structures appear in SMILES notation. ± gives the standard deviation of the averaged measurements.

In experiment [1] the test system is DLD1. Kind of experiment: cell viability (CellTiter-Glo) relative to plate median (fraction of plate median); higher = more viable cells. The note with it: 10 µM, treatment time 24 h. An outline of the steps:
(§1)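 Colorectal cancer cells expressing a stably transduced lentiviral TCF/Wnt firefly luciferase reporter were treated in 384-well plates with kinase inhibitor library compounds at a final 10 µM for 24 h. Firefly luciferase or CellTiterGlo luminescence was then read on parallel plates. Well signals were normalised to the plate median (webcellHTS2, additive, no log transformation) and averaged over two independent replicates.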

Experiment [2] deals with HCT116. The experiment is described as above. Conditions: 10 µM; treatment time 24 h; reporter: TCF4/Wnt. The method, boiled down:
as §1

Experiment [3] concerns SW480. The experiment is described as above. The note with it: 10 µM; treatment time 24 h; reporter: 7TFP. The method, boiled down:
as §1

Experiment [4] concerns DLD1. In words: TCF/Wnt firefly luciferase reporter signal relative to plate median (fraction of plate median); higher = higher Wnt reporter signal. The note with it: 10 µM, treatment time 24 h. The method, boiled down:
as §1
In general terms: Reporter assays use an easily measured gene product as a stand-in for the process of interest.

For experiment [5], the system named is HCT116. Described as above. Conditions: 10 µM; treatment time 24 h; reporter: TCF4/Wnt. An outline of the steps: as §1
The test system of experiment [6] is SW480. Described as above. Conditions: 10 µM; treatment time 24 h; reporter: 7TFP. The method, boiled down:
as §1

As for `Cc1ccc(-n2nc(C(C)(C)C)cc2NC(=O)Nc2ccc(OCCN3CCOCC3)c3ccccc23)cc1` [BIRB 796 (Doramapimod)], the cell viability in experiment [1] (reporter: 7TFP) worked out at 1.15 ± 0.057; in experiment [1] (reporter: TCF4/Wnt) it was 1.12 ± 0.17; in experiment [2], 1.06 ± 0.096; in experiment [3] it was 0.975 ± 0.064. Moreover, the “TCF/Wnt firefly luciferase reporter signal” value in experiment [4] (reporter: 7TFP) amounted to 0.984 ± 0.0028; in experiment [4] (reporter: TCF4/Wnt), 1.05 ± 0.17; in experiment [5], 1.18 ± 0.22; in experiment [6] it was 1.07 ± 0.078.

In the case of `CCCS(=O)(=O)Nc1ccc(F)c(C(=O)c2c[nH]c3ncc(Cl)cc23)c1F`, the cell viability in experiment [1] (reporter: 7TFP) is 1.03 ± 0.08; in experiment [1] (reporter: TCF4/Wnt), 0.942 ± 0.074; in experiment [2], 1.12 ± 0.071; in experiment [3] it was 0.837 ± 0.013. In addition, the “TCF/Wnt firefly luciferase reporter signal” value in experiment [4] (reporter: 7TFP) turned out to be 0.775 ± 0.33; in experiment [4] (reporter: TCF4/Wnt) it was 0.746 ± 0.1; in experiment [5], 1.05 ± 0.11; in experiment [6] it was 0.786 ± 0.067.

With `Cc1cc(C)c(/C=C2\C(=O)Nc3ccccc32)[nH]1` [Semaxanib (SU5416)], the cell viability was 0.951 ± 0.016 in experiment [1] (reporter: 7TFP), 1.02 ± 0.038 in experiment [1] (reporter: TCF4/Wnt), 1.2 ± 0.071 in experiment [2] and 0.879 ± 0.028 in experiment [3]. In addition, the “TCF/Wnt firefly luciferase reporter signal” value in experiment [4] (reporter: 7TFP) came to 1.47 ± 0.021; in experiment [4] (reporter: TCF4/Wnt) it was 1.335 ± 0.0071; in experiment [5], 0.91 ± 0.11; in experiment [6] it was 1.04 ± 0.021.

In the case of `Cc1csc(-c2nnc(Nc3ccc(Oc4ncccc4-c4ccnc(N)n4)cc3)c3ccccc23)c1`, the cell viability is 0.943 ± 0.042 in experiment [1] (reporter: 7TFP), 1.03 ± 0.035 in experiment [1] (reporter: TCF4/Wnt), 1.16 ± 0.071 in experiment [2] and 1.03 ± 0.059 in experiment [3]. Further, the “TCF/Wnt firefly luciferase reporter signal” value in experiment [4] (reporter: 7TFP) came to 1.08 ± 0.11; in experiment [4] (reporter: TCF4/Wnt), 0.866 ± 0.13; in experiment [5], 1.75 ± 0.14; in experiment [6] it was 0.983 ± 0.067.

As for `Cc1cc(Nc2nc(N[C@@H](C)c3ccc(F)cc3)c(C#N)cc2F)n[nH]1`, the cell viability in experiment [1] (reporter: 7TFP) came out at 0.875 ± 0.17; in experiment [1] (reporter: TCF4/Wnt) it was 0.843 ± 0.062; in experiment [2] it was 0.831 ± 0.015; in experiment [3], 1.02 ± 0.035. Also, the “TCF/Wnt firefly luciferase reporter signal” value in experiment [4] (reporter: 7TFP) amounted to 1.14 ± 0.23; in experiment [4] (reporter: TCF4/Wnt), 1.15 ± 0.25; in experiment [5], 1.22 ± 1.1; in experiment [6], 0.804 ± 0.38.

For `Cc1cc(Nc2cc(N3CCN(C)CC3)nc(/C=C/c3ccccc3)n2)n[nH]1`, the cell viability in experiment [1] (reporter: 7TFP) amounted to 0.88 ± 0.03; in experiment [1] (reporter: TCF4/Wnt), 0.942 ± 0.061; in experiment [2], 0.678 ± 0.019; in experiment [3] it was 0.9085 ± 0.0035. Besides, the “TCF/Wnt firefly luciferase reporter signal” value in experiment [4] (reporter: 7TFP) was 1.06 ± 0.11; in experiment [4] (reporter: TCF4/Wnt) it was 1.01 ± 0.21; in experiment [5], 1.23 ± 0.33; in experiment [6], 0.687 ± 0.28.

Take `C=CC(=O)Nc1cccc(Oc2nc(Nc3ccc(N4CCN(C)CC4)cc3OC)ncc2Cl)c1`: the cell viability was determined as 1.24 ± 0.014 in experiment [1] (reporter: 7TFP), 1.08 ± 0.042 in experiment [1] (reporter: TCF4/Wnt), 1.14 ± 0.05 in experiment [2] and 0.922 ± 0.064 in experiment [3]. Moreover, the “TCF/Wnt firefly luciferase reporter signal” value in experiment [4] (reporter: 7TFP) came out at 1.16 ± 0.078; in experiment [4] (reporter: TCF4/Wnt), 1.05 ± 0.05; in experiment [5], 0.722 ± 0.55; in experiment [6] it was 0.71 ± 0.31.

`CNC(=O)c1cc(Oc2ccc(NC(=O)Nc3ccc(Cl)c(C(F)(F)F)c3)cc2)ccn1` [Sorafenib (Nexavar)]: the cell viability in experiment [1] (reporter: 7TFP) was 1.11 ± 0.028; in experiment [1] (reporter: TCF4/Wnt) it was 1.04 ± 0.098; in experiment [2], 1.135 ± 0.0071; in experiment [3] it was 1.04 ± 0.021. Also, the “TCF/Wnt firefly luciferase reporter signal” value in experiment [4] (reporter: 7TFP) came out at 0.959 ± 0.2; in experiment [4] (reporter: TCF4/Wnt), 0.883 ± 0.081; in experiment [5] it was 1.06 ± 0.078; in experiment [6], 1.19 ± 0.057.

Consider `C[C@@H](N)[C@H]1CC[C@H](C(=O)Nc2ccncc2)CC1`, for which the cell viability in experiment [1] (reporter: 7TFP) turned out to be 1.03 ± 0.05; in experiment [1] (reporter: TCF4/Wnt), 1.03 ± 0.05; in experiment [2] it was 1.09 ± 0.021; in experiment [3], 1.045 ± 0.0071. For the same compound, the “TCF/Wnt firefly luciferase reporter signal” value in experiment [4] (reporter: 7TFP) was determined as 1.22 ± 0.092; in experiment [4] (reporter: TCF4/Wnt), 1.32 ± 0.057; in experiment [5], 1.53 ± 0.064; in experiment [6], 1.18 ± 0.057.

Take `CN1CCN(c2cccc(Nc3nc4c(-c5ccc(S(C)(=O)=O)cc5)cccn4n3)c2)CC1`: the cell viability in experiment [1] (reporter: 7TFP) amounted to 0.927 ± 0.013; in experiment [1] (reporter: TCF4/Wnt) it was 0.896 ± 0.042; in experiment [2], 0.871 ± 0.031; in experiment [3], 1.055 ± 0.0071. Also, the “TCF/Wnt firefly luciferase reporter signal” value in experiment [4] (reporter: 7TFP) worked out at 0.96 ± 0.1; in experiment [4] (reporter: TCF4/Wnt) it was 1.03 ± 0.057; in experiment [5], 1.32 ± 0.7; in experiment [6] it was 1.34 ± 0.56.

Take `Nc1ccc(C(=O)Nc2cccc(-c3nc(N4CCOCC4)c4oc5ncccc5c4n3)c2)cn1`: the cell viability in experiment [1] (reporter: 7TFP) stood at 0.832 ± 0.044; in experiment [1] (reporter: TCF4/Wnt), 0.858 ± 0.025; in experiment [2], 0.819 ± 0.049; in experiment [3], 1.004 ± 0.0078. Also, the “TCF/Wnt firefly luciferase reporter signal” value in experiment [4] (reporter: 7TFP) turned out to be 0.758 ± 0.033; in experiment [4] (reporter: TCF4/Wnt), 0.654 ± 0.069; in experiment [5] it was 0.591 ± 0.2; in experiment [6], 0.827 ± 0.4.
